Hits are enriched below; roughly 21% of the tested compounds scored in any of these assays.
Pf growth 96h: P. falciparum growth inhibition at 96 hour, primary screen for plastid delayed-death inhibitors. P. falciparum luciferase reporter growth, 96 h. Potency, µM (highest dose often 28.7 µM), for inactives: at the highest dose activity change, negative = inhibition, usual class: inhibitors. actives 6.9% (n = 320,000). AID 504834; active = well fitted inhibition curve with a large enough effect; inconclusive = small, poorly fitted or top-dose-only effect, or another doubt; inactive = no such curve, though single readings can be large or run the other way; note: potency is the fitted concentration of half-maximal effect; % is set by controls: 0 for no effect and ±100 for the full control effect
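Erythrocytes infected with luciferase-expressing P. falciparum were dispensed at 2% hematocrit and 0.05% parasitemia (final), then incubated with compounds 96 hours at 37 C in 5% CO2. Luminescence after detection reagent addition reported growth.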
CHX counter: counter-screen hit for Shiga toxin inhibitors, cycloheximide; cell reporter, cycloheximide protein synthesis inhibition counterscreen; AID 2314; max response, %; actives 12% (n = 300,000); in the data active = max response mostly above about 13%, no sharp cut-off; inactive = mostly below about 14%; note: read at 38.3 µM for the half of the compounds with a filed dose; 0% is about no effect
Pf growth 48h: inhibits P. falciparum growth in the first generation, 48 h. P. falciparum luciferase growth in erythrocytes, 48 h. Potency, µM (highest dose often 28.7 µM), inactives show at the top dose activity change, negative = inhibition, actives largely listed as inhibitors. actives 5.9% (n = 310,000). AID 504832; active = well fitted inhibition curve with a large enough effect; inconclusive = small, poorly fitted or top-dose-only effect, or another doubt; inactive = no such curve, though single readings can be large or run the other way; note: potency is the fitted concentration of half-maximal effect; % is set by controls: 0 for no effect and ±100 for the full control effect
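Compounds are pin-transferred into medium, infected erythrocytes (2% hematocrit, 0.1% parasitemia final) are added, and plates sit one parasite generation at 37 C in 5% CO2. Detection reagent is then added and luminescence measured.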
Shiga inhibitor: blocks Shiga toxin action in Vero cells. inhibition, % at 38.7 µM. Vero cells, Shiga toxin protein synthesis inhibition reporter. actives 9.2% (n = 290,000); in the data active = inhibition mostly above about 28%, no sharp cut-off; inactive = mostly below about 43%; note: 0% is about no effect
SARS PLP yeast: SARS-CoV PLP inhibition in yeast; AID 485353; S. cerevisiae expressing SARS-CoV PLpro, growth rescue; actives 0.19% (n = 330,000); Potency, µM (doses to about 32.9 µM), for inactives: at the top dose activity, positive = growth rescue, usual class: activators; note: potency is the fitted concentration of half-maximal effect; 0% is about no effect; nearly all actives have a fitted effect of over 55% in size
NS1 inh: blocks influenza NS1 protein function; actives 0.4% (n = 270,000); Potency, µM (doses to about 46.1 µM), for the others: top-dose activity, positive = more growth; note: potency is the fitted concentration of half-maximal effect; actives are rising curves; nearly all actives have a fitted effect of over 50% in size
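Growth recovery, yeast-based: influenza A NS1 expressed in S. cerevisiae causes slow growth, and suppressors are detected by OD600. The parent strain without NS1 is used as positive control.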
Active calls of the source: *; i = inactive; ? = inconclusive; · = no result shown; [ ] = another dose, or the depositor's remark. Unless noted, calls come from the whole dose curve.

SMILES	Pf growth 96h	CHX counter	Pf growth 48h	Shiga inhibitor	SARS PLP yeast	NS1 inh
O=C(Nc1ccc(-c2nc3cccnc3s2)cc1)c1ccc(Br)o1	?	47*	?	53*	-8%	-35%
Cc1ccc(C)c(N2CC(C(=O)O)CC2=O)c1 (stereo not drawn)	-23%	2	5%	-4	0%	-1%
COc1ccc(/C=C/C(=O)NC(=S)NNC(=O)c2cnccn2)cc1	?	9	2.1µM*	5	?	4%
O=C(Nc1ccc(C(=O)N2CCC(N3CCCC3)CC2)cc1)c1ccc(Br)o1	48%	·	?	·	0%	·
CCCc1ccc(C#N)c(SC2CC(=O)N(c3ccc(OC)cc3)C2=O)n1 (stereo not drawn)	?	1	25%	-26	-1%	3%
COc1cc(CN2CCCC(C(=O)Nc3ccccc3Oc3cccnc3)C2)ccc1F (stereo not drawn)	?	-3	?	-13	17%	?
O=C(COc1ccc2c3c(c(=O)oc2c1)CCC3)NCCCN1CCCC1=O	?	-13	4%	19	-2%	-2%
CC(=O)c1ccccc1C(=O)N1CCCC(CNC(=O)c2ccccc2Cl)C1 (stereo not drawn)	?	27*	16%	32	-2%	9%
CCc1ccc(OCC(=O)N/N=C(\C)c2ccc3c(c2)OCCO3)cc1	24%	13*	-4%	-10	-27%	-15%
O=C(Nc1nc2c(Cl)c(Cl)ccc2s1)C1CC1	31%	25*	15%	28*	1%	-21%
CCOc1cc(/C=N/NC(=O)C(=O)N/N=C/c2ccc(O)c(OCC)c2)ccc1O	133%	-1	0%	4	3%	18%
Cc1ccccc1OCCC(=O)OCC(=O)Nc1cc(S(=O)(=O)N2CCOCC2)ccc1Cl	8%	11	-4%	6	-1%	·
CCc1ccc(NC(=O)CO/N=C(\C)c2cc3ccccc3o2)cc1	89%	-2	-9%	-21	-42%	-12%
COc1cc(C=O)ccc1OCc1cccc(Br)c1	-11%	47*	50%	70*	4%	-44%
COc1ccccc1CCC(=O)Oc1ccc(C#N)cc1OC	?	-4	-6%	-24	-1%	21%
O=C(NC1CCCC1)C(c1ccc(N2CCOCC2)cc1)N(Cc1ccccc1)C(=O)c1ccco1 (stereo not drawn)	·	-5	15µM*	-2	4%	-8%
Cc1ccc(N(C)C(=O)C2CCCN2S(=O)(=O)c2ccc3c(c2)n(C)c(=O)c(=O)n3C)cc1 (stereo not drawn)	0%	-1	-14%	5	0%	-4%
COc1ccc(N2CCN(C(CNC(=O)C(=O)NCC(OC)OC)c3ccco3)CC2)cc1 (stereo not drawn)	44%	-4	10%	-11	1%	-8%
COc1ccccc1OCC#CCn1ccnc1	2%	-5	-6%	4	0%	2%
Cc1ccc(NC(=O)Cc2noc3ccccc23)c(C)c1	65%	12	25%	32*	-35%	-7%
Cc1ccc(C)c(NC(=S)NNC(=O)c2csc(C)c2C)c1	30%	18*	15%	22*	-7%	20%
CCOc1ccccc1-c1nc(-c2cc3ccc(C)cc3[nH]c2=O)no1	-6%	-2	9.3µM*	14	7%	-20%
CCCCCCCCCn1ccc(=N)cc1	?	-1	0.17µM*	7	1%	-68%
Cc1nn(-c2ccc3ccccc3c2)c(=O)c2ccccc12	54%	51*	178%	115*	-1%	-8%
COc1ccc(NC(=O)C(OC(=O)c2cnccn2)c2ccccc2)cc1Cl (stereo not drawn)	-25%	17*	2%	53	1%	11%
SMILES	Pf growth 96h	CHX counter	Pf growth 48h	Shiga inhibitor	SARS PLP yeast	NS1 inh
C/C(=N\Nc1ccc(Cl)c(C(=O)O)c1)c1cccc2ccccc12	1%	12*	24%	45	-1%	9%
O=C(COC(=O)CCSc1ccccc1)NCc1ccc(F)cc1	0%	19	-13%	17	-3%	·
Cc1cccc2c1N(N=O)CCC2	32%	-1	41%	11	24%	8%
CCn1cc(Cl)c(C(=O)Nc2cccc(C(F)(F)F)c2)n1	2.6µM*	32*	174%	58*	1%	·
OCCC#Cc1ccc(CN2CCN(CCc3ccccc3)C(CCO)C2)cc1 (stereo not drawn)	8.3µM*	-1	?	·	-2%	18%
CC1CCN(CC(=O)N2c3ccccc3CCc3ccccc32)CC1	25%	-3	15µM*	-7	-5%	-4%
CC(=O)NC1C(=O)N(CCc2ccccc2)c2ccc(Br)cc21 (stereo not drawn)	1.9µM*	-2	·	-12	-7%	29%
Cn1ccnc1C(O)(c1ccccc1)c1ccccc1	6%	-4	17%	13	-1%	0%
Cc1ccc(S(=O)(=O)n2nc(-c3cccnc3)nc2N)cc1	5%	-2	18%	-4	-2%	-6%
S=C(NCCc1ccccc1)NCC(c1ccco1)N1CCCCC1 (stereo not drawn)	2.6µM*	15*	?	9	1%	2%
Cc1ccc(S(=O)(=O)N2CCCCC2)cc1C(=O)NCCN1CCOCC1	-7%	·	17%	·	7%	·
O=C1c2ccccc2C(=O)N1CCOCCN1C(=O)c2ccccc2C1=O	·	-4	19%	12	5%	-1%
Cc1[nH]c2ccccc2c1C(=O)C(=O)NCCC1=CCCCC1	?	10	2.9µM*	6	-3%	1%
CC(=O)Nc1ccccc1OCc1nnc(-c2ccc(Cl)cc2)o1	41%	28*	80%	33	-3%	3%
CC1CCCN(CCOc2ccc3ccccc3c2Br)C1 (stereo not drawn)	?	14	?	43*	0%	-7%
C/C(=N\NC(=O)c1ccc(Br)cc1)c1cccnc1	?	22*	63%	45	?	-5%
CCCOc1ccc(OCCSc2nnc(N)s2)cc1	·	26*	99%	95*	-8%	0%
O=C(Nc1nc2ccc([N+](=O)[O-])cc2s1)c1ccco1	163%	27*	156%	44	2%	·
O=C(c1cc(-c2ccc(Cl)cc2)on1)N1CCCCCC1	270%	27*	174%	109*	-3%	3%
CCN1C(=O)[C@H]2[C@@H](c3ccc(-c4ccccc4)c(OC)c3)N[C@@](CC(C)C)(C(=O)OC)[C@H]2C1=O	·	·	·	·	-8%	·
O=C(COC(=O)Cc1ccccc1)Nc1ccc(Cl)cn1	4%	-1	5%	7	-6%	·
CC(=O)Nc1ccc(S(=O)(=O)Oc2cccc(N3C(=O)C4CC=CCC4C3=O)c2)cc1 (stereo not drawn)	2.3µM*	-3	·	18	12%[6.58 µM]	-3%

High-throughput results deposited in PubChem BioAssay by National Center for Advancing Translational Sciences (NCATS).
